Results: the supplement of paper PMC6555819

Tests used:
Assay in all cases: PBM binding z-score (relative to random genomic background probes); higher = stronger binding; sequences stand for … in GC…GCGATTGACAGCGTAGAATGAAGG
[1] = system: FXR:RXRa (NR concentration 270 nM, RXRa partner concentration 90 nM)
Summary of the method: (§1)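 Each nuclear receptor dimer, without ligand, was incubated for 1 h on custom Agilent 4×180K protein-binding microarrays. Binding was detected with antibodies against each partner (one per run), and scanned fluorescence was regression-normalized. The binding z-scores are referenced to random human genomic background probes.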

[2] = system: LXRa:RXRa (NR concentration 270 nM, RXRa partner concentration 90 nM)
Summary of the method: as §1

[3] = system: LXRa homodimer (NR concentration 270 nM)
Summary of the method: as §1

[4] = system: LXRb:RXRa (NR concentration 270 nM, RXRa partner concentration 90 nM)
Summary of the method: as §1

[5] = system: LXRb homodimer (NR concentration 270 nM)
Summary of the method: as §1

[6] = system: PPARa:RXRa (NR concentration 270 nM, RXRa partner concentration 90 nM)
Summary of the method: as §1

[7] = system: PPARg:RXRa (NR concentration 180 nM, RXRa partner concentration 90 nM)
Summary of the method: as §1

[8] = system: PPARg:RXRa 270nM:90nM, anti-RXR (NR concentration 270 nM, RXRa partner concentration 90 nM)
Summary of the method: as §1

[9] = system: PPARg:RXRa 30nM:10nM, anti-RXR (NR concentration 30 nM, RXRa partner concentration 10 nM)
Summary of the method: as §1

[10] = system: PPARg:RXRa 90nM:30nM, anti-RXR (NR concentration 90 nM, RXRa partner concentration 30 nM)
Summary of the method: as §1

Sequence | PBM binding z-score [1] | PBM binding z-score [2] | PBM binding z-score [3] | PBM binding z-score [4] | PBM binding z-score [5] | PBM binding z-score [6] | PBM binding z-score [7] | PBM binding z-score [8] | PBM binding z-score [9] | PBM binding z-score [10]
AGTGAAAGTTCACTAGGTAACGTAAGATTCAGCT | 4.44 | 5.02 | 3.08 | 2.88 | 0.454 | 4.5 | 6.12 | 6.07 | 3.52 | 5.3
TGAATGAGGTTAAAGATCAGAGAACGTGGCGTCG | 3.2 | 2.25 | -0.274 | 1.7 | 0.104 | 4.43 | 6.08 | 6.65 | 5.22 | 6.58
ACTAGCAGGCCAAATTTGGGTCACTCAAACAAAG | 0.491 | 0.315 | -0.377 | 0.947 | -0.562 | 2.99 | 1.62 | 1.84 | 0.0732 | 1.04
ACAGACAGATGAGTGAAGGTAACTCAGCTGGACG | 0.536 | -0.0158 | -0.336 | -0.328 | -0.174 | -0.0253 | 0.883 | 0.561 | 0.259 | 0.0616
TCATATAGGTAAAGGTGAAAATCGAACGATATGA | 1.01 | 1.19 | -0.224 | 1.35 | 0.0615 | 3.15 | 4.11 | 4.4 | 4.25 | 4.59
ATCTCAAGGTAAAGTTCAGTGAAAGATCGATAGA | 1.67 | 2.17 | 1.5 | 1.42 | 0.854 | 2.22 | 1.97 | 3.4 | 1.67 | 2.73
TCGAGTAGGTTACCAATGTGGCATTCAGCTTTCT | 0.261 | 1.41 | -0.667 | 0.671 | 0.104 | 0.803 | 0.268 | 1.09 | 0.936 | 1.08
TCATATAGGGAAACAGGTGAAAGTCCGTAAGTTA | 1.01 | 1.04 | 0.121 | 1.11 | -0.148 | 1.74 | 1.69 | 3.03 | 4.32 | 3.7
GCTTACGGGTCAAATGTTATAGCATGAATAGAAT | 6.7 | 4.31 | 0.0219 | 4.11 | 0.827 | 5.85 | 6.74 | 6.08 | 3.81 | 5.84
AGTCAAAGTTCACTAGCTAACGTAAGATTCAGCT | 4.87 | 4.82 | 2.93 | 3.04 | 1.11 | 3.91 | 5.29 | 5.49 | 2.82 | 4.54
GCTAGTTGGTAAGTAAAAGGTCACACACCGGTCG | 2.63 | 4.22 | 4.45 | 3.94 | 0.812 | 4.58 | 4.49 | 6.32 | 4.94 | 6.92
ATCGAAAGGACGAGGTGAGTATAGAGAAAGGGAA | 0.588 | 0.168 | -0.177 | -0.191 | -0.00522 | 0.0333 | 0.589 | -0.152 | 0.508 | 0.313
